Data taken from PubChem BioAssay.
Values without a mark were called inactive. The rule behind the calls is not given here.

biological target: Pantothenate synthetase (Mycobacterium tuberculosis (strain ATCC 25618 / H37Rv)) (UniProt P9WIL5); experiment: Recombinant Mtb pantothenate synthetase (PanC) inhibitors, coupled enzyme, confirmatory (AID 375); settings: coupled enzyme assay; at 10 µM, hits give high values;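 note: 0% = full reaction with vehicle and 100% = no enzyme background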
Sequence (P9WIL5 whole entry, looked up): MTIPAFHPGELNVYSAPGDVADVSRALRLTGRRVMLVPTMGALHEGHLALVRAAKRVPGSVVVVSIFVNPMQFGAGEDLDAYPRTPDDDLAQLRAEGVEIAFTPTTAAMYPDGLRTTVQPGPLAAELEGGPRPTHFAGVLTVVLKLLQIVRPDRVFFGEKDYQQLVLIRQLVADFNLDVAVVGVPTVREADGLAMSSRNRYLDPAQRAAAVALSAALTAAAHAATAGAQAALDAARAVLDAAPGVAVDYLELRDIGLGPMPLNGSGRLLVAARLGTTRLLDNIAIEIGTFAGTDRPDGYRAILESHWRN

Question: With `COc1cccc(NC(=O)NC2(C(F)(F)F)Oc3ccccc3O2)c1` as the compound, how does the inhibition read?
Answer: Its inhibition is 0%.

Question: `CSc1c(C#N)c(N)c(C#N)c2c1COC(C)(C)C2` was tested. Which inhibition did it give?
Answer: Its inhibition is 0%.

Question: Which inhibition does the source give for `CCN(CC)CCOC(=O)C1(c2ccc(OC)c(OC)c2)CCCC1` here?
Answer: Its inhibition is 12%.

Question: Which inhibition does the source give for `CC(=O)N1c2c(cc(Br)cc2S(=O)(=O)NCC2COc3ccccc3O2)CC1C` (stereo not given) here?
Answer: Its inhibition is 2%.

Question: Which inhibition does the source give for `N#CCOc1nc(N2CCOCC2)nc(N2CCOCC2)n1` here?
Answer: The inhibition was 0%.

Question: How did the inhibition turn out when `CCOCCCNC(=O)Cn1ncc2c(=O)oc3ccccc3c21` was run?
Answer: The inhibition was 0%.

Question: How did the inhibition turn out when `CN(C)S(=O)(=O)n1cnc(-c2ccccc2)c1-c1ccccc1` was run?
Answer: Its inhibition is 4%.

Question: For `COc1nc(OC)nc(N2CCC(C(=O)NC3CCCCCC3)CC2)n1`, which inhibition is on record?
Answer: The inhibition was 11%.

Question: With `CC(=O)c1cccc(S(=O)(=O)N2CCC(n3nnc4cc(F)ccc43)CC2)c1` as the compound, how does the inhibition read?
Answer: The inhibition was 0%.

Question: `N#CC1=C(N)N2C(=C(C#N)C13CCCCC3)SC1CCCCC12O` (stereo not given) was tested. Which inhibition did it give?
Answer: Its inhibition is 0%.

Question: With `c1ccc2c(c1)ccc1nnc(-c3ccc4c(c3)OCO4)n12` as the compound, how does the inhibition read?
Answer: The inhibition was 2%.

Question: With `Clc1ccc(Cn2c(CN3CCCC3)nc3ccccc32)cc1` as the compound, how does the inhibition read?
Answer: Its inhibition is 8%.

Question: How did the inhibition turn out when `O=C(COc1ccc(S(=O)(=O)NC2CCCCC2)cc1)NCc1ccccn1` was run?
Answer: The inhibition was 0%.

Question: Which inhibition does the source give for `O=C(c1cc(S(=O)(=O)N2CCOCC2)ccc1F)N1CCCc2ccccc21` here?
Answer: Its inhibition is 1%.

Question: For `CC1Cc2ccccc2N1C(=O)CSc1nnc2n1C(C)(C)Cc1ccccc1-2` (stereo not given), which inhibition is on record?
Answer: The inhibition was 0%.

Question: Which inhibition does the source give for `NC(=O)c1nsnc1-c1ccccc1O` here?
Answer: The inhibition was 2%.

Question: Which inhibition does the source give for `Oc1c(I)cc(Cl)c2cccnc12` here?
Answer: Its inhibition is 4%.

Question: With `Cc1cc(C(=O)N2CCN(c3ncccn3)CC2)cs1` as the compound, how does the inhibition read?
Answer: The inhibition was 4%.

Question: For `CNC(=O)NCCN1CCCC1=O`, which inhibition is on record?
Answer: The inhibition was 6%.

Question: For `N#Cc1cnc2sc3ccccc3n2c1=N`, which inhibition is on record?
Answer: Its inhibition is 3%.

Question: `CC1CN(c2ccc(Oc3ccccc3)cc2)c2nc3c(c(=O)n(CC(N)=O)c(=O)n3C)n2C1` (stereo not given) was tested. Which inhibition did it give?
Answer: The inhibition was 3%.

Question: `COc1cc2[nH]c(=O)n(CCCCCC(=O)N3CCN(c4ccccn4)CC3)c(=O)c2cc1OC` was tested. Which inhibition did it give?
Answer: Its inhibition is 2%.

Question: Which inhibition does the source give for `O=C1CCCC2=C1C(c1cccs1)n1nc(SCc3ccccc3F)nc1N2` (stereo not given) here?
Answer: Its inhibition is 0%.

Question: For `CCC(C(=O)O)n1c(C(F)(F)F)nc2ccccc21` (stereo not given), which inhibition is on record?
Answer: Its inhibition is 4%.

Question: For `Cc1cc(C(=O)Nc2ccccc2C#N)n(-c2ccccc2)n1`, which inhibition is on record?
Answer: Its inhibition is 0%.

Question: Which inhibition does the source give for `O=C(NCCCN1CCCC1=O)c1ccc2c(c1)NC(=O)C(N1CCOCC1)S2` (stereo not given) here?
Answer: The inhibition was 2%.

Question: `CCCCNc1cc(C)oc(=O)c1C(C)=O` was tested. Which inhibition did it give?
Answer: Its inhibition is 4%.

Question: `CCCCCC(=O)N(CN1C(=O)CCC1=O)c1ccccc1` was tested. Which inhibition did it give?
Answer: Its inhibition is 5%.

Question: How did the inhibition turn out when `O=C1CC(c2ccccc2)CC(O)=C1C=NCCN1CCOCC1` (stereo not given) was run?
Answer: Its inhibition is 5%.

Question: Which inhibition does the source give for `CCCCC(CC)CNC(=O)C1CCCN(S(=O)(=O)c2cnc[nH]2)C1` (stereo not given) here?
Answer: Its inhibition is 0%.

Question: For `c1n[nH]c(SCCCCSc2ncn[nH]2)n1`, which inhibition is on record?
Answer: The inhibition was 6%.

Question: How did the inhibition turn out when `CCOC(=O)N1CCN(C(=O)c2ccc3c(=O)n(Cc4ccc(OC)cc4)c(=S)[nH]c3c2)CC1` was run?
Answer: The inhibition was 4%.

Question: For `Cc1cccc(CS(=O)(=O)Cc2ccc(C(=O)NCC3CCCO3)o2)c1` (stereo not given), which inhibition is on record?
Answer: Its inhibition is 0%.

Question: How did the inhibition turn out when `CCn1cc(C2=NCC(C)O2)c2ccccc21` (stereo not given) was run?
Answer: The inhibition was 2%.

Question: With `Cc1cc(-c2ccccc2)nc(SCc2ccc(C(=O)O)o2)n1` as the compound, how does the inhibition read?
Answer: Its inhibition is 0%.

Question: For `CCOc1ccc2nc(S(N)(=O)=O)sc2c1`, which inhibition is on record?
Answer: The inhibition was 3%.

Question: For `CCn1c(SCC(=O)Nc2ccc3c(c2)OCO3)nc2c(c1=O)SC(C)C2` (stereo not given), which inhibition is on record?
Answer: Its inhibition is 0%.

Question: Which inhibition does the source give for `N#CCc1nc(CSc2nc3ccccc3s2)cs1` here?
Answer: Its inhibition is 7%.

Question: How did the inhibition turn out when `O=C(OCC(=O)c1cccs1)C1=COCCO1` was run?
Answer: The inhibition was 0%.

Question: How did the inhibition turn out when `O=C(C1CCCCC1)N1CCC(c2nc3c(nnn3Cc3c(F)cccc3Cl)c(=O)[nH]2)CC1` was run?
Answer: Its inhibition is 0%.
